Molecules are shown by their SMILES. Compounds without any hit were thinned out: in the full panel of roughly 83,000, 20% have a hit.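 48-hour exposure, single concentration, 96-well plates; percent growth endpoint where 0 means no net growth. Active: below 10.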 Activity calls are given as the source filed them.

Drawing on PubChem BioAssay (NCI), this text covers growth for 40 molecules.

This test concerns SR leukemia. Put plainly: NCI-60 one-dose screen, 48 h (100 = growth as untreated, 0 = no growth, -100 = all killed). The settings on record: 10 µM unless noted. As for the experimental part:
Growth inhibition of the SR human tumor cell line is measured as a screen for anti-cancer activity. Cells are grown in 96 well plates and exposed to the test compound for 48 hours. Compounds are tested at a single concentration, which is 10^-5 M for most compounds. The reported endpoint is percent growth (GI% or GIPRCNT), where numbers from 0 - 100% represent growth inhibition, and numbers from -100% - 0 represent cell death. For example, a value of 40 represents 60% growth inhibition. A value of 0 means no net growth occurred over the course of the experiment. A value of -40 indicates 40% of cells at the beginning of the experiment died by the end of the experiment. A value of -100 means all cells are dead at the end of the experiment.
NCI-60 Human Tumor Cell Lines Screen was performed using the standard one-dose NCI protocol, which is described in more detail at https://dtp.cancer.gov/discovery_development/nci-60/default.htm.
Compounds with GIPRCNT values below 10 were considered active. Activity score was based on GIPRCNT using the following formula: […]
Score is 0 for GIPRCNT values of 100 or above, 50 for GIPRCNT values of 0, and 100 for GIPRCNT values of -100.
For the molecule `CNC12C3C4C1C1C2C3C41C(=O)N[C@H](C(=O)N(C)[C@H](C[C@@H](OC(C)=O)c1nc(C(=O)N[C@@H](Cc2ccccc2)C[C@H](C)C(=O)OC)cs1)C(C)C)C1CC1` (stereo not given in full), the growth was -12.7% (active).
For the molecule `CCn1c2ccccc2c2cc(C(=O)c3cccc4c3CCCN4)ccc21`, the growth was 95.3% (inactive).
Turning to `Cc1c(NS(=O)(=O)c2ccccc2)ccc([N+](=O)[O-])c1Cl`, the growth was 73.8% (inactive).
As to `C[C@@]12CC=C3c4nc(Nc5cccc(O)c5)sc4CC[C@]3(C)[C@H]1CC[C@]1(C)C(=O)CC[C@@H]21`, the growth was 3.61% (active).
As to `O=C1C(=Cc2cn(Cc3ccccc3)c3ccccc23)C(=O)N(Cc2ccccc2)C(=O)N1Cc1ccccc1`, the growth was 87.2% (inactive).
In the case of `CN1CCCCC1C(C)(O)c1ccccc1` (stereo not given) it was 113% (inactive).
In the case of `Clc1cccc(Cl)c1Cl` it was 92.7% (inactive); in that of `COC(=O)[C@@H](C)C[C@H](Cc1ccccc1)NC(=O)c1csc([C@@H](C[C@H](C(C)C)N(C)C(=O)[C@@H](NC(=O)CN(C)C)C2CC2)OC(C)=O)n1`, 3.74% (active); in that of `Clc1ccc(N2COOC3(OOC2)C2CC4CC(C2)CC3C4)cc1`, 11.2% (inactive).
Turning to `CC[C@H](C)[C@H](NC(=O)[C@H]1CCCCN1C)C(=O)N(C)[C@H](C[C@@H](O)c1nc(C(=O)N[C@@H](Cc2ccccc2)C[C@H](C)C(=O)O)cs1)C(C)C`, the growth was 29.2% (inactive).
`COc1ccc(NC([Se])=NC23CC4CC(CC(C4)C2)C3)cc1`: the growth was 5.11% (active).
Regarding `O=C(CC1(O)C(=O)N(Cc2ccccc2)c2ccccc21)c1ccc(C(=O)NCC2CCC3(CC2)OOC2(CCCCC2)OO3)cc1` (stereo not given), the growth is -49.3% (active).
In the case of `Cn1cc(C2=C(c3cn(C4CCN(Cc5ccccn5)CC4)c4ccccc34)C(=O)NC2=O)c2ccccc21` it was 7.89% (active); in that of `Clc1ccc(CSC(Cn2ccnc2)c2ccc(Cl)cc2Cl)cc1` (stereo not given), 2.95% (active); in that of `COc1ccc2c(c1)c(C1(O)CC(CSC#N)OC1=O)cn2C(=O)c1ccc(Cl)cc1` (stereo not given), 84.8% (inactive).
As to `Clc1cccc(NCOOC2(OOCNc3cccc(Cl)c3)CCCCC2)c1`, the growth is -41.4% (active).
Take `COc1cc(C=C2c3ccccc3C(=O)c3ccccc32)ccc1OCCCCOc1cc2c(cc1OC)C(=O)N1CCCC1C=N2` (stereo not given): the growth was -84.7% (active).
`Cn1cc(-c2csc(-c3cn(CCCCN4CCCCC4)c4ccccc34)n2)c2cccnc21`: the growth was -49.5% (active).
In the case of `Cc1ccc(C(=O)NCCCOc2ccc(N3C(N)=NC(N)=NC3(C)C)cc2Cl)cc1S(=O)(=O)F`, the growth is 21.4% (inactive).
In the case of `CCOC(=O)[C@@H](C)C[C@H](Cc1ccccc1)NC(=O)c1csc([C@@H](C[C@H](C(C)C)N(C)C(=O)[C@@H](NC(=O)[C@H]2C[C@H](O)CCN2C)C(C)C)OC(C)=O)n1` it was 5.63% (active); in that of `O=C(Nc1ccc([As]=[As]c2ccc(NC(=O)c3ccccc3)cc2)cc1)c1ccccc1` (stereo not given), 0.482% (active); in that of `CC(=O)Nc1nc2c(s1)CC[C@@]1(C)C2=CC[C@H]2[C@@H]3CC[C@H](O)[C@@]3(C)CC[C@@H]21`, 24.9% (inactive).
In the case of `CCOC(=O)[C@@H](C)C[C@H](Cc1ccccc1)NC(=O)c1csc([C@@H](C[C@H](C(C)C)N(C)C(=O)CNC(=O)[C@H]2CCCCN2C)OC(C)=O)n1`, the growth is 7.72% (active).
Turning to `COc1cc([C@@H]2c3cc4c(cc3[C@H](OC(C)=O)[C@H]3COC(=O)[C@@H]23)OCO4)cc(OC)c1OC`, the growth is 15.6% (inactive).
Under `COC(=O)[C@H](Cc1ccccc1)NC(=O)c1csc([C@@H](C[C@H](C(C)C)N(C)C(=O)[C@@H](NC(=O)[C@H]2CCCN2C)C2CC2)OC(C)=O)n1` stands 6.34% (active); under `NC(=O)CNc1ccc([As]=[As]c2ccc(NCC(N)=O)cc2)cc1` (stereo not given), 14% (inactive); under `CC(=O)O[C@H](C[C@H](C(C)C)N(C)C(=O)[C@@H](NC(=O)[C@H]1CCCCN1C)C(C)C)c1cccc(C(=O)N[C@@H](Cc2ccccc2)C[C@H](C)C(=O)O)n1`, 6.32% (active).
Take `C=CC1=C[C@@H]2[C@@H]3O[C@]4(CC[C@H](O4)[C@@H](C)C[C@@H](O)C3=O)C[C@H](O)C3=NCC[C@@]32CC1`: the growth is 2.4% (active).
In the case of `O=C1NC(=O)C(=Cc2ccc(OCCCCC3CCCCC3)c(Cl)c2)C(=O)N1`, the growth is 106% (inactive).
As for `COC(=O)[C@@H](C)C[C@H](Cc1ccccc1)NC(=O)c1csc([C@@H](C[C@H](C(C)C)N(C)C(=O)[C@@H](NC(=O)[C@H]2CCCCN2C)c2ccc(F)cc2)OC(C)=O)n1`, the growth is 6.27% (active).
`COC(=O)N[C@H]1CCc2c(Br)c(OC)c(OC)c(OC)c2-c2ccc(SC)c(=O)cc21`: the growth is -9.73% (active).
`CC(=O)O[C@H](C[C@H](C(C)C)N(C)C(=O)[C@@H](NC(=O)[C@H]1CCCCN1C)C(C)C)c1nc(C(=O)N[C@@H](Cc2ccccc2)C[C@H](C)C(=O)O)c(C(C)C)s1`: the growth was 7.04% (active).
`C[C@]12CC[C@H]3[C@@H](CC4SC(N)=NC45C/C(=N/NC(N)=O)CC[C@]35C)[C@@H]1CCC2=O` (stereo not given in full): the growth is -21.8% (active).
As to `CCCC[C@H](NC(=O)[C@H]1CCCCN1C)C(=O)N(C)[C@H](C[C@@H](OC(C)=O)c1nc(C(=O)N[C@@H](Cc2ccccc2)C[C@H](C)C(=O)OCC)cs1)C(C)C`, the growth was 4.92% (active).
Regarding `CN(C)CCCOc1ccc2c(c1)c(C(=O)C(=O)NCCO)cn2Cc1ccccc1`, the growth was 115% (inactive).
In the case of `CC[C@H](C)[C@@H]1OC(=O)C(C)(C)[C@H](O)[C@H](Cc2ccccc2)OC(=O)[C@H](C(C)C)OC(=O)[C@@H](NC(=O)c2cccc(NC=O)c2O)[C@@H](C)OC1=O`, the growth is 43.3% (inactive).
As to `CC(=O)O[C@H]1CC[C@]2(C)[C@H]3CC[C@]4(C)[C@@H](OC(C)=O)CC[C@H]4[C@@H]3[C@@H](C)[C@]2(O)C1`, the growth was 96.1% (inactive).
Under `ClCCN(CCCl)c1ccc(/C=N/Nc2ncnc3nc[nH]c23)cc1` stands 6.32% (active); under `CC[C@H](C)[C@H](NC(=O)C12CC(NC(C)=O)(C1)C2)C(=O)N(C)[C@H](C[C@@H](OC(C)=O)c1nc(C(=O)N[C@@H](Cc2ccccc2)C[C@H](C)C(=O)OC)cs1)C(C)C`, 20.8% (inactive).
Under `Cc1ccc(S(=O)(=O)F)cc1C(=O)O` stands 103% (inactive).
